Records with an inconclusive call do not appear. The source made the active and inactive calls. Unless noted, calls come from the whole dose curve; as a rule, active = well fitted curve in the direction sought with a large enough effect; inconclusive = small, poorly fitted or top-dose-only effect, or another doubt; inactive = no such curve, though single readings can be large; an effect the other way counts as inactive or inconclusive.
Key:
[1] = Primary qHTS for small molecule stabilizers of the endoplasmic reticulum resident proteome: Secreted ER Calcium Modulated Protein (SERCaMP) assay (AID 1508630); note: % is set by controls: 0 for no effect and ±100 for the full control effect
In short: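 GLuc-SERCaMP-expressing SH-SY5Y cells, pretreated 16 h with compound, are challenged with thapsigargin to empty ER calcium stores; after 4 h, coelenterazine is added directly to the medium and luminescence is imaged.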

[2] = target: Lysosomal acid glucosylceramidase (Homo sapiens) (UniProt P04062); assay: Glucocerebrosidase-p2 (AID 348; in the data active = potency below about 10 µM; note: potency is the fitted concentration of half-maximal effect); conditions: purified GBA, blue fluorogenic substrate, 40 min
In short: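 Compounds titrated from 0.6 nM upwards against 0.2 nM enzyme in pH 5.9 citric acid/KH2PO4, taurocholate, tween-20; blue fluorogenic substrate 80 uM, 40 min room temperature, stopped and read Ex 365/Em 440 for AC50.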

[3] = target: Cytochrome P450 1A2 (Homo sapiens) (UniProt P05177); assay: p450-cyp1a2 (AID 410; calls by dose curve; note: potency is the fitted concentration of half-maximal effect)
In short: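 20nM CYP1A2 with 100uM Luciferin-ME (at Km) in 100mM KPO4; compound preincubated 10 min, NADPH regeneration added, 60 min at room temperature. Luciferin quantified by luminescence after detection reagent; normalized to 57 uM furafylline.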

[4] = target: Glucocorticoid receptor (Homo sapiens) (UniProt P04150); assay: GR-GFP Redistribution (AID 450;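 active = compounds whose dose series gives a full or clear partial fitted curve of increased nuclear translocation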; note: potency is the fitted concentration of half-maximal effect); conditions: U2OS GR-GFP nuclear translocation, laser cytometry, 2 h
[5] = target: Glucocorticoid receptor (Homo sapiens) (UniProt P04150); assay: GR-EFC Redistribution (AID 451; calls by dose curve; note: potency is the fitted concentration of half-maximal effect); conditions: CHO-K1 GR-EFC translocation, beta-gal luminescence, 2 h
In short: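 CHO-K1 cells expressing nuclear EA and GR-ED fragments of b-gal; compounds titrated up to 46 uM final, 2 h at 37 C. GR nuclear translocation read as complemented b-gal luminescence after 1 h RT detection.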

[6] = target: 3',5'-cyclic-AMP phosphodiesterase 4B (Homo sapiens) (UniProt Q07343); assay: qHTS Assay for Inhibitors of PDE-IV (AID 607; active = well fitted activation curve with a large enough effect in the main read-out, with a control signal flat, not every such curve was filed as active; note: % of control where 0% means no effect)
In short: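 ACTOne HEK293 cells carry a modified cAMP-gated CNG channel and express endogenous PDE4; plated 1000 cells/well, compounds up to 22.9 uM final. Membrane-potential dye fluorescence (ex 535/em 590) was read; parental cells received 10 uM forskolin + 100 uM RO 20-1724.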

[7] = target: Cytochrome P450 3A4 (Homo sapiens) (UniProt P08684); assay: qHTS Assay for Activators of Cytochrome P450 3A4 (AID 885); note: nearly all actives have a fitted effect of over 65% in size
In short: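 20nM CYP3A4 + 25uM Luciferin-PPXE (=KM), 200mM KPO4; cpd 10 min RT; NADPH regen, 60 min RT; stop w/ detection buffer, 20 min; luminescence. Normalized to 57 uM ketoconazole.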

[8] = qHTS Assay for Lipid Storage Modulators (AID 1519; calls by dose curve); conditions: Drosophila S3 cells, BODIPY lipid droplet/cell ratio, laser cytometry, cells loaded with oleic acid; for activity change, negative = inhibition: at 57.5 µM (top of the series)
In short: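 Cells seeded at 5,000 per well were treated with compounds over a concentration series and loaded with oleic acid (400 uM, as added). Lipid droplet fluorescence (488 nm excitation, 500-530 nm channel) was read by laser-scanning cytometry and normalized to 20 uM Triacsin C.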

[9] = target: Dual specificity protein kinase CLK4 (Homo sapiens) (UniProt Q9HAZ1); assay: qHTS Assay for Inhibitors of CDC-like Kinase 4 (Kinase-Glo Assay) (AID 1770); note: % is set by controls: 0 for no effect and ±100 for the full control effect; nearly all actives have a fitted effect of over 65% in size
In short: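 Recombinant human Clk4 (25 nM) phosphorylated RS repeat peptide (100 uM) with 1 uM ATP in Tris pH 7.5/MgCl2/EGTA/DTT/Triton buffer for 4.5 h at room temperature. Residual ATP was quantified by Kinase-Glo luciferase luminescence.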

[10] = target: Dual specificity protein kinase CLK4 (Homo sapiens) (UniProt Q9HAZ1); assay: qHTS Assay for Inhibitors of CDC-like Kinase 4 (ADP-Glo Assay) (AID 1771); note: % is set by controls: 0 for no effect and ±100 for the full control effect; nearly all actives have a fitted effect of over 70% in size
In short: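 25 nM Clk4 with 100 uM RS repeat peptide and 1 uM ATP (final) in buffer with 2 mM MgCl2, 0.5 mM EGTA, 2.5 mM DTT, 0.01% Triton X-100; 1 h at room temperature; ADP-Glo luminescence for ADP formed.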

[11] = target: Dual specificity protein kinase CLK4 (Homo sapiens) (UniProt Q9HAZ1); assay: qHTS Assay for Inhibitors of CDC-like Kinase 4 (ADP-FP Assay) (AID 1795); note: % is set by controls: 0 for no effect and ±100 for the full control effect; nearly all actives have a fitted effect of over 60% in size
In short: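 Recombinant human Clk4 (6.25 nM) phosphorylated RS repeat peptide (100 uM) with 1 uM ATP in Tris pH 7.5/MgCl2/EGTA/DTT/Triton buffer for one hour. ADP was quantified by Transcreener competitive fluorescence polarization against an ADP calibration curve.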

[12] = target: Ubiquitin carboxyl-terminal hydrolase 1 (Homo sapiens) (UniProt O94782); assay: Inhibitors of USP1/UAF1: Pilot qHTS (AID 504865); note: potency is the fitted concentration of half-maximal effect; nearly all actives have a fitted effect of over 35% in size
In short: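 USP1/UAF1 complex (1nM) preincubated with compound 15 min at room temperature, then Ub-Rho substrate (150nM final) added. Fluorescence read kinetically at 480/540 nm, 6 reads every 60 seconds. Buffer: 50mM HEPES pH 7.8, 0.5mM EDTA, 0.1 mg/ml BSA, 1mM TCEP, 0.01% Tween-20.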

[13] = target: Rap guanine nucleotide exchange factor 3 (Homo sapiens) (UniProt O95398); assay: Confirmatory qHTS for agonist of cAMP-regulated guanine nucleotide exchange factor 3 (EPAC1) (AID 1645881);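 note: EPAC1 catalysed release of BODIPY-GDP from Rap1B seen as fluorescence loss; 100% = effect of cAMP agonist control; nearly all actives have a fitted effect of over 75% in size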
[14] = target: Rap guanine nucleotide exchange factor 4 (Homo sapiens) (UniProt Q8WZA2); assay: Confirmatory qHTS for antagonist of cAMP-regulated guanine nucleotide exchange factor 4 (EPAC2) (AID 1645885); note: % is set by controls: 0 for no effect and ±100 for the full control effect; nearly all actives have a fitted effect of over 25% in size
[15] = AP1 Signaling Pathway (AID 357; active = well fitted curve in either direction with a large enough effect, not every such curve was filed as active;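 note: ME-180 reporter cells stimulated with EGF at its EC50 level; % is set by controls: 0 for no effect and ±100 for the full control effect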); conditions: ME-180 AP-1-bla reporter, EGF-induced, beta-lactamase ratio, 5 h; at 7.69 µM (top of the series) unless noted
In short: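 Cells are seeded overnight, exposed to compound titrations and an EC50 level of EGF for 5 hours at 37 °C, then loaded with CCF4 dye for 2.5 hours. Beta-lactamase activity under the AP-1 element is read as a blue/green ratio.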

[16] = NFAT Signaling Pathway (AID 444; active = well fitted curve in either direction with a large enough effect, not every such curve was filed as active;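 note: carbachol stimulus at about its EC50 of 1 µM final; % is set by controls: 0 for no effect and ±100 for the full control effect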); conditions: Jurkat NFAT-bla M1, carbachol, beta-lactamase ratio, 5 h; at 7.69 µM (top of the series) unless noted
In short: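 Jurkat cells with NFAT-driven β-lactamase reporter and co-expressed M1 receptor, stimulated with carbachol (final 1 uM, ~EC50), compound titration, 5 h at 37 °C. CCF4 loaded 1 h at RT; 460/530 nm ratio gave %activity and AC50.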

[17] = Stat Signaling Pathway (AID 446; active = well fitted curve in either direction with a large enough effect, not every such curve was filed as active;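 note: ME-180 cervical cancer cells given 40 pM IL-6 alongside compound; SIE-controlled beta-lactamase reporter measured as 460/530 nm FRET emission ratio; % is set by controls: 0 for no effect and ±100 for the full control effect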); conditions: ME-180 SIE beta-lactamase reporter, IL-6 stimulated, 5 h; at 7.69 µM (top of the series) unless noted
In short: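 ME-180 SIE-bla cells; overnight plating; cpd + IL-6 40 pM, 5 h, 37 C; LiveBLAzer 2.5 h RT; 460/530 nm emission ratio. Normalized to 300 pM IL-6 and 125 nM JAK inhibitor controls.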

[18] = target: Mitogen-activated protein kinase 10 (Mus musculus) (UniProt Q61831); assay: JNK3 AlphaScreen Assay (AID 530; active = well fitted curve in either direction with a large enough effect, not every such curve was filed as active)
In short: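 Pre-activated (IL-1β/TNFα) JNK3 in HepG2 lysates phosphorylates biotin-GST-cJun(1-79), 10 uM ATP; anti-phospho-cJun(Ser73) AlphaScreen read at room temperature, pH 7.6 Tris buffer. Compounds pre-incubated 15 min as titrations.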

[19] = target: Rap guanine nucleotide exchange factor 4 (Homo sapiens) (UniProt Q8WZA2); assay: Confirmatory qHTS for agonist of cAMP-regulated guanine nucleotide exchange factor 4 (EPAC2) (AID 1645884);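 note: nucleotide exchange releases bodipy-GDP from Rap1 and this lowers its fluorescence; % is set by controls: 0 for no effect and ±100 for the full control effect; nearly all actives have a fitted effect of over 65% in size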
[20] = measured here: cell count channel max response
[21] = measured here: lipid channel max response

Dual specificity protein kinase CLK4 (Homo sapiens), sequence (Q9HAZ1 whole entry, looked up): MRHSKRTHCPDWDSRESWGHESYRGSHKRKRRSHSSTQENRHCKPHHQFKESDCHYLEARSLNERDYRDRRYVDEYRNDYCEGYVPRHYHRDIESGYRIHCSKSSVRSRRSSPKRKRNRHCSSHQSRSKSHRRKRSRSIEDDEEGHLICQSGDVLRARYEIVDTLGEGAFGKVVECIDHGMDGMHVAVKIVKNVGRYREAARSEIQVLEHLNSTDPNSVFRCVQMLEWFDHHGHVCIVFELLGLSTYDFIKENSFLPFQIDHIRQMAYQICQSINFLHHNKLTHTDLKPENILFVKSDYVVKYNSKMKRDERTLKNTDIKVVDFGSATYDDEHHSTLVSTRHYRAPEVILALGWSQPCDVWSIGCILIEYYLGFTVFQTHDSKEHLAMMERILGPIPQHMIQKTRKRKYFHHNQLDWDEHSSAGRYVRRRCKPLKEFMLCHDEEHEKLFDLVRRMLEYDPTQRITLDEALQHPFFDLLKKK
Glucocorticoid receptor (Homo sapiens), sequence (P04150 whole entry, looked up, the tested form may be a part): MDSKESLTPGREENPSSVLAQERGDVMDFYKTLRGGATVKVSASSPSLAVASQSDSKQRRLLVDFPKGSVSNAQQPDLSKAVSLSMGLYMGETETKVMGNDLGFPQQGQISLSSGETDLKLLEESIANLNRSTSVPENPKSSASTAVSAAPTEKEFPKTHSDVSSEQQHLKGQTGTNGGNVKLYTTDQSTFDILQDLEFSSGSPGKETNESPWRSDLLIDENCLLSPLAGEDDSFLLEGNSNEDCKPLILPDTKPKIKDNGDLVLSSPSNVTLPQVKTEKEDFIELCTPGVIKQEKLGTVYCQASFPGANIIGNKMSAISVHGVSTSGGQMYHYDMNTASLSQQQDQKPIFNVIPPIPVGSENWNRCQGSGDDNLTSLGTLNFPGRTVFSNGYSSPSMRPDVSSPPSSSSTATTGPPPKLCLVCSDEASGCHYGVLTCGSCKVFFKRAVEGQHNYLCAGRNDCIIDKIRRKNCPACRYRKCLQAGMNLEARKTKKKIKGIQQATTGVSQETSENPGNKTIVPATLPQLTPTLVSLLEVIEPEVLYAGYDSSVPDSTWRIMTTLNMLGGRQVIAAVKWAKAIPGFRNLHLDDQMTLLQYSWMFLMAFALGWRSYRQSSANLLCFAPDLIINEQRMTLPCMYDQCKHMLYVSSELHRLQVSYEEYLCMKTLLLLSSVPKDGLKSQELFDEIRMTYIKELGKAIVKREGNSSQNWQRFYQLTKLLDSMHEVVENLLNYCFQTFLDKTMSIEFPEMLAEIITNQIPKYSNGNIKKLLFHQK
Rap guanine nucleotide exchange factor 3 (Homo sapiens), sequence (O95398 whole entry, looked up): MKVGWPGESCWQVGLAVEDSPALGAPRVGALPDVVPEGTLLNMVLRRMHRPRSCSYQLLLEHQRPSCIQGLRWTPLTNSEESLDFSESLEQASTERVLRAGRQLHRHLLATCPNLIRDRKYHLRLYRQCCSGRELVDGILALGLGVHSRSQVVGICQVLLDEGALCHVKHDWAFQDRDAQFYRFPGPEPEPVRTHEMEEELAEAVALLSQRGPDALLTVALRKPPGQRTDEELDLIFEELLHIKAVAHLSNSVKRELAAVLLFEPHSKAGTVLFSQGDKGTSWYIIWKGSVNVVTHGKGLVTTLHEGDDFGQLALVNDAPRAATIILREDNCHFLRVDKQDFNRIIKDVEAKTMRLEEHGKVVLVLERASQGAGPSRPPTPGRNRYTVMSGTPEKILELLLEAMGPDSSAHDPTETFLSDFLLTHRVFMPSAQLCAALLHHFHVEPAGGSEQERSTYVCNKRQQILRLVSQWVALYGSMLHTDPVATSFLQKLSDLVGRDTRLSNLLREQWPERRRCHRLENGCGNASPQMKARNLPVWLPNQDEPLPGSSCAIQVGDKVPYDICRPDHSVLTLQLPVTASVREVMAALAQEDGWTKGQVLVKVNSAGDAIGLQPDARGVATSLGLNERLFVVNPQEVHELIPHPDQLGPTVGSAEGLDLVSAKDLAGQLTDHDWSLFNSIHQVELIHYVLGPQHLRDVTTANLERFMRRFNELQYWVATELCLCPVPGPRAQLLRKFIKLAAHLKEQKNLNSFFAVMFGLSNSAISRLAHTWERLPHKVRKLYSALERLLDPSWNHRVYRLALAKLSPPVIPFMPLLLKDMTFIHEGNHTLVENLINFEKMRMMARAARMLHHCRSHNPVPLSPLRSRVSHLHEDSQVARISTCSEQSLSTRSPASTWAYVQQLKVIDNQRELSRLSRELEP
3',5'-cyclic-AMP phosphodiesterase 4B (Homo sapiens), sequence (Q07343 whole entry, looked up): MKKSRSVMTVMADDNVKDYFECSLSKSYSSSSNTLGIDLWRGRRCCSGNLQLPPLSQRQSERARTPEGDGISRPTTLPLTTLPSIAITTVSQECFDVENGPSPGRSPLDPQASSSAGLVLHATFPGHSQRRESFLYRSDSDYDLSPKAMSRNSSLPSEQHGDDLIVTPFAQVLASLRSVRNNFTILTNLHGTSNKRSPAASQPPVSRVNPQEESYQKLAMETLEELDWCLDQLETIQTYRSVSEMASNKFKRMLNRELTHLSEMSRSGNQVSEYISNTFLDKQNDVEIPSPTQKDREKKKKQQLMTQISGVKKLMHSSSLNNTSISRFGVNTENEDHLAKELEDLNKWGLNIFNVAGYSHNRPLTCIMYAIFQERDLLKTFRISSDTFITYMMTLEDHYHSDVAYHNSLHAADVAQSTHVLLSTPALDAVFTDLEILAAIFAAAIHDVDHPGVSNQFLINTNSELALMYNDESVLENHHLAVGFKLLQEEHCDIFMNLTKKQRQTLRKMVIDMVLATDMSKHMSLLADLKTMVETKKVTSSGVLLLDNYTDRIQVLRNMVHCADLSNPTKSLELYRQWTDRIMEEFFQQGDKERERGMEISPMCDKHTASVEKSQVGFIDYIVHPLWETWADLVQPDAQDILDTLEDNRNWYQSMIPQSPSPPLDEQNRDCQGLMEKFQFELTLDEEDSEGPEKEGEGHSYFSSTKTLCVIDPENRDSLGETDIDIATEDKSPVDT
Cytochrome P450 1A2 (Homo sapiens), sequence (P05177 whole entry, looked up): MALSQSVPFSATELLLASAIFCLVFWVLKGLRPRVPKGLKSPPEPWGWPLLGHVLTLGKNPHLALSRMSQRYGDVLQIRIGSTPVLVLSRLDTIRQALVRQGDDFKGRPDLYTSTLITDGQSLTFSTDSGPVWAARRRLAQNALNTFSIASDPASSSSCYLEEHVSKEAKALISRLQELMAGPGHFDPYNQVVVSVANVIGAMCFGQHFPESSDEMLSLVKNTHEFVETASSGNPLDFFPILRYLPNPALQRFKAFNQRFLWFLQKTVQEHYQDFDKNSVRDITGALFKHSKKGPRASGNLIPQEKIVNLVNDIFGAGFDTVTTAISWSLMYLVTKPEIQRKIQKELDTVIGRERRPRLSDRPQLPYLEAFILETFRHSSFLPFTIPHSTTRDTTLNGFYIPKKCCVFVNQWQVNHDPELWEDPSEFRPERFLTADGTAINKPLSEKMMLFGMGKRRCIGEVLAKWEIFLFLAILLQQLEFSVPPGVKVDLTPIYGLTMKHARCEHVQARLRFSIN
Lysosomal acid glucosylceramidase (Homo sapiens), sequence (P04062 whole entry, looked up): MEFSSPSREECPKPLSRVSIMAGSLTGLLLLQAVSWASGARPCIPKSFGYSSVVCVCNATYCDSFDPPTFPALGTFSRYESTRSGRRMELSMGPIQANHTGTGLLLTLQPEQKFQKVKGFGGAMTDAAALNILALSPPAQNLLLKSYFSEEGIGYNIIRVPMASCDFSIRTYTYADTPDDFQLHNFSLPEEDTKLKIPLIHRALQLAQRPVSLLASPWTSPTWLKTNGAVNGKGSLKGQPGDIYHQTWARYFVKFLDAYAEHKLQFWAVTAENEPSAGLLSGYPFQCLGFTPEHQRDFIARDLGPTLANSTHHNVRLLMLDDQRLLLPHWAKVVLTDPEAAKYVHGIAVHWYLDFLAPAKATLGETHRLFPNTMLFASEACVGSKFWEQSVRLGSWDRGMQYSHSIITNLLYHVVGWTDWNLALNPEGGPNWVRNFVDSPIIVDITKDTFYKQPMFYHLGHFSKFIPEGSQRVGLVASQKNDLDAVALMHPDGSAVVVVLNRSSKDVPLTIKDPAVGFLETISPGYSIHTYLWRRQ
Cytochrome P450 3A4 (Homo sapiens), sequence (P08684 whole entry, looked up): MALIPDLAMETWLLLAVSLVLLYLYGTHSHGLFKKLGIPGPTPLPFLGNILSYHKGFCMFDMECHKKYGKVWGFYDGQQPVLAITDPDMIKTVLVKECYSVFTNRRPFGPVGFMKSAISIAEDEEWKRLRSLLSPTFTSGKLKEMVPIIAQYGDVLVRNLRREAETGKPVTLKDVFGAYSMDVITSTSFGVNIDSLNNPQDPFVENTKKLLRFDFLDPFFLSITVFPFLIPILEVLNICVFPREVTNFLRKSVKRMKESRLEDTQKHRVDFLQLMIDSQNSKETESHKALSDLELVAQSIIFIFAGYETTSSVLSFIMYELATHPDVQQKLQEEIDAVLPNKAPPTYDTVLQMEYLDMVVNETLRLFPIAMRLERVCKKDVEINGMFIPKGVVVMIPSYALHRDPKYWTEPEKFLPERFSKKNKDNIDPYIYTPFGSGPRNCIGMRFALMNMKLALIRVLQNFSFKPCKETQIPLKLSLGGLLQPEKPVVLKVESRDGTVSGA

## COc1ccccc1Oc1coc2cc(O)ccc2c1=O
[1]
  Potency: inactive

## COc1cccc(Cn2c(=O)c(-c3cn(C)c4ccccc34)nc3cnc(N4CCNCC4)nc32)c1
[2]
  Potency: > 11.4 µM (inactive)
[3]
  Potency: 15.8 µM (active)
[4]
  Potency: > 9.22 µM (inactive)
[5]
  Potency: > 46 µM (inactive)
[6]
  Potency: inactive
[7]
  Potency: inactive
[8]
  activity change, negative = inhibition: 5.92% (inactive)
[8]; [20]
  max response: 13.9%
[8]; [21]
  max response: 20.8%
[9]
  Potency: inactive
[10]
  Potency: inactive
[11]
  Potency: inactive
[12]
  Potency: 14.1 µM (active)
[1]
  Potency: inactive
[13]
  outcome: inactive
[14]
  Potency: inactive

## CC(C)=CCC1=C(O)[C@](O)(CC=C(C)C)C(=O)C(C(=O)CC(C)C)=C1O
[1]
  Potency: inactive

## O=C(c1cnccn1)N1CCC[C@@]2(CCN(C(c3ccccc3)c3ccccc3)C2)C1
[2]
  Potency: > 11.4 µM (inactive)
[15]
  activity change, negative = inhibition: 0.193% (inactive)
[3]
  Potency: 15.8 µM (active)
[16]
  activity change, negative = inhibition: 11.2% (inactive)
[17]
  activity, negative = inhibition: 16.5% (inactive)
[5]
  Potency: > 46 µM (inactive)
[18]
  outcome: inactive
[6]
  Potency: inactive
[7]
  Potency: inactive
[8]
  activity change, negative = inhibition: -1.1% (inactive)
[8]; [20]
  max response: 3.2%
[8]; [21]
  max response: 5.21%
[1]
  Potency: inactive
[13]
  outcome: inactive
[19]
  outcome: inactive

From PubChem BioAssay (NCATS)
